Screens from PubChem BioAssay.
MBNL1-CUG inh – qHTS Assay for Inhibitors of MBNL1-poly(CUG) RNA binding | 280,000 tested, 0.036% active | TR-FRET MBNL1-His/biotin-(CUG)12 binding, 665/545 ratio | Potency, µM (highest dose often 57.5 µM), without a hit: top-dose activity change, negative = inhibition, most hits filed as inhibitors | Muscleblind-like protein 1 (Homo sapiens), Q9NR56; active = well fitted inhibition curve with a large enough effect in the signal ratio, with a control signal flat, not every such curve was filed as active; inconclusive = small, poorly fitted or top-dose-only effect, or effect the other way, or a change in a side signal; inactive = no such curve, though single readings can be large or run the other way; the % refers to the signal ratio; note: potency is the fitted concentration of half-maximal effect; % is set by controls: 0 for no effect and ±100 for the full control effect
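Inhibition of protein-RNA binding appears as loss of TR-FRET between terbium anti-His antibody on MBNL1-His and streptavidin-XL665 on biotin-(CUG)12. Activity is normalized to buffer-only and uninhibited-complex controls.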
KCNH2 3.1 inh – qHTS for Inhibitors of KCHN2 3.1: Mutant qHTS. Potassium voltage-gated channel subfamily H member 2, brain isoform KCNH2 3.1 (human). AID 720553, 2013. 340,000 tested, 0.95% active. U2OS KCNH2 3.1, thallium flux FluxOr; hits give low values. activity change, % (tested at about 1.8 µM);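 active = maximum activity change below -70%; inconclusive = maximum activity change from -70% to -50%; inactive = maximum activity change above -50%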;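 note: thallium influx rate constant from kinetic fluorescence after stimulation buffer; % is set by controls: 0 for no effect and ±100 for the full control effect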
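Thallium flux read-out: FluxOr dye with Red40 quencher in HBSS/HEPES, 45 min at RT. Rate constants from kinetic reads were normalized to positive and negative DMSO controls. Cells: U2OS virally expressing the 3.1 isoform.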
PLK1 PBD inh – qHTS for Inhibitors of PLK1-PDB (polo-like kinase 1 - polo-box domain): Primary Screen. Serine/threonine-protein kinase PLK1 (Homo sapiens), P53350. Plk1 PBD binding of FITC phosphopeptide, fluorescence polarization. Potency, µM, for the others: max response, negative = inhibition, usual class: inhibitors. 360,000 tested, 2.8% active. AID 720504, 2013; note: potency is the fitted concentration of half-maximal effect; series mostly up to about 57 µM; % is set by controls: 0 for no effect and ±100 for the full control effect; nearly all actives have a fitted effect of over 65% in size
VDR inh – Inhibitors of the vitamin D receptor (VDR): qHTS | VDR-SRC2-3 peptide fluorescence polarization, 2 h | Potency, µM, for the others: max response, negative = inhibition, usual class: inhibitors | 400,000 tested, 0.93% active; note: potency is the fitted concentration of half-maximal effect; % is set by controls: 0 for no effect and ±100 for the full control effect
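Compounds are added to VDR with labelled SRC2-3 coactivator peptide and held 2 h at room temperature. Inhibition of the VDR–peptide interaction is then read as a change in fluorescence polarization.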
hERG WT inh – qHTS for Inhibitors of KCHN2 3.1: Wildtype qHTS | U2OS, BacMam KCNH2, thallium flux FluxOr; hits give low values | 340,000 tested, 0.37% active | activity change, % at 1.84 µM | AID 720551, 2013;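 active = maximum activity change below -70%; inconclusive = maximum activity change between -70% and -50%; inactive = maximum activity change above -50%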; note: % is set by controls: 0 for no effect and ±100 for the full control effect
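U2OS cells were transduced with wild-type KCNH2 virus (2.03 x 10^8 / mL) for 4 h at room temperature, then cultured overnight at 37 C. Thallium flux was read with FluxOr dye. Rate constants were normalized to DMSO controls.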
CBFb RUNX1 block – qHTS Assay for Compounds Blocking the Interaction Between CBF-beta and RUNX1 for the Treatment of Acute Myeloid Leukemia. Potency, µM (top dose mostly 59.8 µM), for the others: at the top dose activity, negative = inhibition, actives largely listed as inhibitors. AlphaScreen CBFb-His/RUNX1-biotin binding, biochemical. 230,000 tested, under 10 active; note: % of control where 0% means no effect
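CBF-beta (His) and RUNX1 (biotin), 30 nM each; 20 min preassociation; + compound, 15 min; + beads 50 ng each (Ni, streptavidin), 90 min; RT; AlphaScreen read.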
Numbers without * were called inactive; u = inconclusive; x = not tested or not shown; [ ] = remark or other dose. Sampled rows, rich in hits. Any-hit rate of the full collection: about 3.8%. Unless noted, calls come from the whole dose curve; as a rule, active = well fitted curve in the direction sought with a large enough effect; inconclusive = small, poorly fitted or top-dose-only effect, or another doubt; inactive = no such curve, though single readings can be large; an effect the other way counts as inactive or inconclusive.

SMILES | MBNL1-CUG inh | KCNH2 3.1 inh | PLK1 PBD inh | VDR inh | hERG WT inh | CBFb RUNX1 block
CCOc1ccc(CN2CCC(n3nccc3NC(=O)c3ccccc3OC)CC2)cc1 | 1.0% | -12.2 | -6.6% | -5.4% | -154.2* | x
COc1cc(OC)cc(-c2nnc(NC(=O)CCS(=O)(=O)c3ccc(F)cc3)o2)c1 | x | -74.7* | -1.9% | -4.3% | 0.5 | x
O=C(N/C=C/c1ccccc1)Nc1ccc(Cl)cc1 | -13.3% | -1.9 | -13.2% | 12.3% | 8.8 | 10.1%
CC(C)C(=O)N1CCC(n2nccc2NC(=O)CCc2ccccc2)CC1 | -0.3% | 4.1 | 3.36µM* | u | 8.9 | x
Cn1c(C(=O)NCCc2ccccc2)cc(=O)n(C)c1=O | 1.0% | 0.6 | 23.8µM* | u | 3.7 | 4.8%
Cc1ccc(S(=O)(=O)Nc2cccc(C(=O)NCC3(N4CCCCC4)CCCCC3)c2)cc1F | x | -78.3* | -6.1% | -19.1% | 4.1 | x
COc1cc(NC(=O)CSc2nc(-c3cccs3)cc(C(F)(F)F)n2)cc(OC)c1OC | x | x | x | -13.0% | x | x
O=C(O)CN1C(=O)/C(=C\c2cc(Br)ccc2OCc2ccccc2Cl)SC1=S | -3.8% | -2.4 | 16.8µM* | u | -6.5 | x
CCOc1ccccc1CNC(=O)C1CCN(Cc2cc3ccccc3n2Cc2ccccc2)CC1 | x | x | x | -0.1% | x | x
O=C(CCC(=O)NCCO)NCCO | -1.8% | x | 1.3% | -10.2% | -6.6 | 9.8%
Cc1oc(-c2ccc(C(=O)NCc3ccc(N(C)C)cc3)cc2)nc1COc1ccccc1 | x | x | x | 3.9% | x | x
O=C(COc1ccccc1)Nc1ccc2nc(SCCOc3ccccc3)sc2c1 | x | x | x | 23.6% | x | x
CCN(c1ccccc1)c1nnc(NC(=O)Nc2cccc(Br)c2)s1 | x | x | x | 19.6% | x | x
O=C(O)CCCN1C(=O)/C(=C/c2ccncc2)SC1=S | u | -1.3 | -4.9% | -6.6% | 2.2 | -2.7%
COc1ccc(C(=O)N2CC(=O)Nc3ccc(C)cc3C2c2ccccc2)cc1OC (stereo unspecified) | x | x | x | -10.1% | x | x
O=C(Nc1cc(Cl)ccc1Cl)c1cc(S(=O)(=O)N2CCCc3ccccc32)ccc1F | x | x | x | 2.0% | x | x
CO/N=C/C(=N\Nc1ccc(OC)cc1)C(=O)c1ccc(F)cc1 | -6.6% | 18.2 | 23.8µM* | 1.2% | 8.9 | -11.2%
CCOC(=O)C1CCN(C(=O)Cn2c(=O)oc3cc(S(=O)(=O)N4CCC(C)CC4)ccc32)CC1 | x | x | x | -3.1% | x | x
CC(O)CSc1nc2c(c(=O)[nH]c(=O)n2C)n1CC(O)COc1ccccc1 (stereo unspecified) | -4.1% | -1.6 | 26.7µM* | u | -3.5 | 5.0%
O=[N+]([O-])c1cccc(OCCCN2CCC(Cc3ccccc3)CC2)c1 | x | -88.0* | 3.2% | -5.6% | -85.6* | x
CC(C)c1ccc(C(=O)Nc2ccc(CN3CCOCC3)cc2)cc1 | -7.8% | -76.4* | -17.7% | 7.5% | 9.5 | x
CCOc1ccc(NC(=O)Cn2cc(C(=O)c3ccc(CC)cc3)c(=O)c3cc4c(cc32)OCO4)cc1 | x | x | x | -22.4% | x | x
Cc1ccc(OCc2nc(-c3ccc(C(=O)N4CCN(c5ccc(Cl)cc5)CC4)cc3)oc2C)cc1 | x | x | x | 6.5% | x | x
C#C[C@]1(O)CC[C@H]2[C@H]3CCC4=Cc5oncc5C[C@]4(C)[C@@H]3CC[C@]21C | x | x | x | 2.3% | x | -1.3%[21.7 µM]
O=C(Nc1ccc(F)cc1F)N1CCCC(c2nc(-c3ccc(F)cc3)no2)C1 (stereo unspecified) | -3.0% | 30.8 | 11.9µM* | -27.5% | -1.3 | 1.0%
SMILES | MBNL1-CUG inh | KCNH2 3.1 inh | PLK1 PBD inh | VDR inh | hERG WT inh | CBFb RUNX1 block
COc1ccccc1Cc1nnc(NC(=O)C2CCN(C(=O)c3ccco3)CC2)s1 | -6.7% | -4.6 | 26.7µM* | u | 6.0 | x
Cc1ccccc1N1CCN(C(=S)c2ccc(-c3cccc([N+](=O)[O-])c3)o2)CC1 | u | 3.5 | u | 8.1% | x | 10.8%
O=C1N/C(=N/NC(=O)c2cccc3ccccc23)S/C1=C\c1ccccc1OCc1ccccc1 | -9.4% | 15.4 | 26.7µM* | -4.0% | -0.6 | -13.4%
Cc1cccc(-n2c3nc(=O)[nH]c(=O)c-3cc3c(C)nn(-c4ccccc4)c32)c1 | x | x | x | x | x | -9.3%
COc1ccccc1CNC(=O)CN(C)S(=O)(=O)c1cccc2cccnc12 | -3.3% | -124.6* | -1.8% | 22.1% | -1.2 | 7.9%
O=C(c1cc(=O)[nH]c2ccccc12)N1CCN(S(=O)(=O)c2ccc(Cl)cc2)CC1 | x | -8.7 | 1.1% | 10.4% | -115.2* | x
CCC(=O)Nc1ccc(C)cc1-c1nc2ccccc2n(CC(=O)c2ccc(C)cc2)c1=O | x | x | x | 11.9% | x | x
O=c1[nH]c(=S)[nH]c2sccc12 | x | -6.4 | 15µM* | -24.5% | -34.1 | 16.6%
O=C(CN1C(=O)CC(c2ccco2)Sc2ccccc21)Nc1ccccc1F (stereo unspecified) | -7.5% | 15.0 | -22.1% | 79.4µM* | 4.8 | -8.9%
S=C(c1ccc(-c2ccc(Cl)c(Cl)c2)o1)N1CCOCC1 | 16.2% | -10.4 | 26.7µM* | -4.1% | 2.6 | u
O=C(CCN1C(=O)c2ccccc2C1=O)Nc1ccc(S(=O)(=O)N2CCOCC2)cc1 | 10.1% | 8.9 | 23.8µM* | u | -14.4 | 10.0%
O=C(CN1CCN(Cc2ccccc2)CC1)Nc1ccccc1-c1ccccc1 | -1.8% | -45.4 | -11.6% | -19.1% | -74.3* | -6.1%
COC(=O)C1=C(C(=O)OC)[C@@H]2N(C)c3ccccc3[C@@]23C[C@@H](C(=O)OC)N(S(=O)(=O)c2ccc(OC)cc2)C3=N1 | x | x | x | x | x | -14.8%[13.1 µM]
O=[N+]([O-])c1ccc(Cc2ccc([N+](=O)[O-])cc2)cc1 | x | -10.3 | -5.6% | 1.2% | 0.4 | x
CNC(=O)c1nc(C)n(-c2ccc([N+](=O)[O-])cc2)n1 | x | -4.7 | -11.6% | 17.3% | 4.5 | -4.3%
O=C(Nc1ccccc1C(F)(F)F)N1CCC(n2c(=O)[nH]c3ccccc32)CC1 | u | 6.6 | 3.2% | -10.1% | 7.8 | 9.5%
